# Giardia FBPA inh: inhibitors of Giardia lamblia fructose-1,6-bisphosphate aldolase | purified Giardia FBPA | A8B2U2 | 0.71% of 290,000 active | Potency, µM (titrated, usually from 59.6 µM), for the others: top-dose activity, negative = inhibition, most hits filed as inhibitors; note: potency is the fitted concentration of half-maximal effect; nearly all actives have a fitted effect of over 55% in size
# Target sequence (A8B2U2 whole entry, looked up): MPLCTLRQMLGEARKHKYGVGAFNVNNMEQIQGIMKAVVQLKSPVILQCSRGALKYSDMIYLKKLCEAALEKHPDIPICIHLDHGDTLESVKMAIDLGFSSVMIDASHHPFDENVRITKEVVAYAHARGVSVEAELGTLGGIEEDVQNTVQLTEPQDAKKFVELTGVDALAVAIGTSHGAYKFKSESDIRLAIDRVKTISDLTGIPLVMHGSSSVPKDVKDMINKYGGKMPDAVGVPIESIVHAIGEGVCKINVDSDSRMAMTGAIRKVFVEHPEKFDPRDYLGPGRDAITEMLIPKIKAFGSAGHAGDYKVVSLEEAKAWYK
#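 40 nM FBPA preincubated 10 min at RT with compound (up to 57.5 uM final), then substrate plus GAPDH/TPI/NAD/arsenate coupling and diaphorase/resazurin added. Fluorescence read after 20 min at RT, 525/598 nm.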
# Pf growth 96h: P. falciparum growth inhibition at 96 hours; Potency, µM (top dose mostly 28.7 µM), for the others: at the highest dose activity change, negative = inhibition, usual class: inhibitors; 6.9% of 320,000 active; P. falciparum luciferase reporter growth, 96 h; note: potency is the fitted concentration of half-maximal effect
#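 Two-generation exposure (96 h) targets delayed-death phenotype. Reporter parasites carrying integrated firefly luciferase, in red cells at 2% hematocrit and 0.05% parasitemia final, kept at 37 C, 5% CO2; luminescence loss indicates inhibition.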
# Pf growth 48h: inhibits P. falciparum growth in the first generation, 48 h. AID 504832. 5.9% of 310,000 active. Potency, µM (doses to about 28.7 µM), for the others: top-dose activity change, negative = inhibition, usual class: inhibitors. P. falciparum luciferase growth in erythrocytes, 48 h; note: potency is the fitted concentration of half-maximal effect
#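 Parasite viability was followed by luminescence of a genomically integrated firefly luciferase. Cultures held 0.1% parasitemia at 2% hematocrit (final), incubated under 5% CO2 at 37 C.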
# HCMV inh: human cytomegalovirus inhibition; HFF cells, HCMV-luciferase reporter, 72 h; active compounds read low; activity change, negative = inhibition, % at 57.5 µM; 4.5% of 410,000 active; AID 1259415; in the data active = activity change below about -60%; inconclusive = no clear call, values can overlap the other calls; inactive = above about -39%
#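 Compounds were evaluated in HFFs infected with an HCMV luciferase reporter virus (MOI 1 PFU/cell). Luciferase in lysates collected 72 h post infection served as the replication measure.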
# Sm TGR inh: blocks Schistosoma mansoni thioredoxin glutathione reductase; Potency, µM (titrated, usually from 114 µM), for inactives: at the highest dose activity change, negative = inhibition, hits mostly inhibitors; 3% of 360,000 active; Q962Y6; purified TGR, DTNB reduction, TNB absorbance 405 nm; AID 485364; note: potency is the fitted concentration of half-maximal effect; nearly all actives have a fitted effect of over 60% in size
#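 First, TGR (20 nM dispensed) and NADPH were mixed with compound. Second, a 15 min room-temperature incubation followed. Third, further NADPH and then DTNB were added to start the reaction. Finally, TNB absorbance was monitored kinetically.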
# * = called active by the depositor; ? = inconclusive; nt = no result given; [ ] = another dose, or the depositor's remark. An excerpt weighted towards active compounds, which were near 14% of everything screened. Unless noted, calls come from the whole dose curve; as a rule, active = well fitted curve in the direction sought with a large enough effect; inconclusive = small, poorly fitted or top-dose-only effect, or another doubt; inactive = no such curve, though single readings can be large; an effect the other way counts as inactive or inconclusive. % is set by controls: 0 for no effect and ±100 for the full control effect.
SMILES,Giardia FBPA inh,Pf growth 96h,Pf growth 48h,HCMV inh,Sm TGR inh
COCc1cc(=O)[nH]c(N2CCN(C(=O)c3ccco3)CC2)n1,-2%,12%,36%,-35,2%
COc1ccc(NC(=O)C(c2ccccn2)N(C(C)=O)c2ccc(C)cc2)cc1 (centres undefined),-11%,?,30%,93,-4%
CCSc1nc(N2CCOCC2)c2c(c1C#N)CC(C)(C)N(C)C2,-17%,5.2µM*,nt,46,-21%
O=C(O)CC(C(=O)O)N1C(=O)/C(=C/c2ccc(-c3nc4ccccc4s3)o2)SC1=S (centres undefined),?,?,?,-3,?
O=C(Cn1c(-c2cccs2)cc2ccccc21)NCCCN1CCN(c2ccccc2F)CC1,nt,nt,nt,-68*,22%
COc1ccc(N=NC2=C(O)CC(C)(C)CC2=O)cc1,3%,?,6%,-14,0%
CN[C@H]1[C@@H](O[C@@H]2[C@H](O[C@@H]3[C@@H](O)[C@@H](O)[C@@H](N=C(N)N)[C@@H](O)[C@@H]3N=C(N)N)O[C@H](C)[C@@]2(O)C=O)O[C@@H](CO)[C@@H](O)[C@H]1O,-1%[21.7 µM],nt,nt,nt,nt
CCS(=O)(=O)N1CCCC(C(=O)NCCCN2CCCC2=O)C1 (centres undefined),-8%,10µM*,7%,-28,-1%
O=[N+]([O-])c1ccc(N2CCN(C(=S)NC3CCCCC3)CC2)cc1,nt,121%,0.52µM*,?,8%
Cc1cccc(-n2c(O)c(C=Nc3ccc(O)cc3)c3ccccc3c2=O)n1,3%,-34%,-13%,-39,-12%
CCc1ccc(NC(=O)[C@H](NC(=O)[C@@H]2Cc3ccccc3CN2)c2ccccc2)cc1,nt,?,-19%,nt,-3%
CCN(CC)C(=O)C1=C(C)N(Cc2ccc(C(C)(C)C)cc2)C(=O)C(CC(=O)NCCCCc2ccccc2)C1 (centres undefined),nt,nt,nt,-21,nt
COc1ccc(N=NC2=C(O)CC(C)(C)CC2=O)c(OC)c1,-2%,-12%,-12%,-3,-19%
CC(=O)OCC1OC(C#Cc2ccc(F)cc2F)C=CC1OC(C)=O (centres undefined),0%[12.9 µM],nt,nt,nt,nt
CCOC(=O)c1c(C)[nH]c(C)c1S(=O)(=O)N1CCC(C(=O)Nc2ccc(F)cc2F)CC1,nt,nt,nt,-5,-1%
Cc1ccc(S(=O)(=O)N(CC(=O)Nc2cccc(N(C)S(C)(=O)=O)c2)c2ccc(Cl)c(Cl)c2)cc1,-10%,?,13µM*,-11,0%
N#Cc1c(N2CCN(C(=O)c3ccccc3Cl)CC2)nc(-c2ccccc2)c2c1CCCC2,2%,?,?,-6,11%
CC(=O)Nc1nc(C)c(-c2csc(Nc3ccc(O)cc3)n2)s1,-8%,?,2.6µM*,nt,-24%
COc1ccc(OC)c(/C=C2/Sc3ccccc3C2=O)c1,-5%,-1%,?,-23,0%
Cc1cc(O)c(C=O)c2c1C(=O)Oc1c(CO)c(O)c3c(c1O2)C(O)OC3=O (centres undefined),?,60%,19%,nt,14µM*
CCN1C(=O)/C(=C\N(C(C)=O)c2ccccc2)OC1=S,2%,12µM*,32%,24,0%
O=C(O)c1[nH]c(-c2ccccc2)c2c1C(=O)N(C1CC1)C2=O,nt,nt,nt,5,nt
Cc1ccc(C)c(C(=O)OCC(=O)Nc2cccc(S(=O)(=O)N3CCCCC3)c2)c1,nt,10µM*,10µM*,?,-1%
CN(C)S(=O)(=O)c1cccc(NC(=O)Cn2cc(C(F)(F)F)cc(Cl)c2=O)c1,0%,26%,-9%,-6,3%
CCc1ccc2oc(-c3cccc(NC(=O)c4ccc(N5CCC(C)CC5)c([N+](=O)[O-])c4)c3)nc2c1,nt,nt,nt,2,12%
SMILES,Giardia FBPA inh,Pf growth 96h,Pf growth 48h,HCMV inh,Sm TGR inh
CCOC(=O)Nc1ccc(OC(=O)Oc2ccc(NC(=O)OCC)cc2)cc1,nt,nt,nt,-22,nt
CCOc1cc(CNCCSc2nnnn2C)ccc1OCc1ccc(Cl)cc1Cl,nt,nt,nt,-99*,1%
c1ccc(CCNc2ncnc3c2cnn3-c2ccccc2)cc1,2%,36%,169%,80,-6%
Clc1ccc(SCc2cn3ccccc3n2)cc1,1%,173%,175%,-37,-1%
CN(C)CCN(Cc1ccccc1)C(c1cc2ccccc2o1)c1nnnn1C(C)(C)C (centres undefined),nt,nt,nt,-22,nt
CN(C)CCC#CC(O)(c1ccccc1)c1ccccc1,5%,?,12µM*,-40,-13%
CCCc1nc(SCC(=O)c2ccc(OC)cc2)c2ccccc2n1,-8%,37%,?,-83*,5%
Cc1onc(-c2ccccc2Cl)c1C(=O)NCc1ccc2c(c1)cc(C)n2C,-13%,?,10µM*,-17,0%
COc1ccc(S(=O)(=O)c2c(C(=O)c3ccc(C)c(C)c3)cnc3ccc(C)cc23)cc1,nt,nt,nt,?,-1%
O=C(CNc1cccc(S(=O)(=O)N2CCCC2)c1)Nc1cccc(Br)c1,nt,4.1µM*,5.2µM*,-29,1%
Cc1ccc(C)c(S(=O)(=O)N2CCCC2CNC(=O)c2ccc([N+](=O)[O-])cc2)c1 (centres undefined),nt,?,10µM*,-29,1%
CCc1ccccc1NC(=O)CN(C)C(=O)Cn1ncc(Cl)c(Cl)c1=O,1%,6%,-22%,-99*,?
Cc1cccc(NC(=S)NC(=O)c2ccco2)c1C,nt,11%,38%,47,?
CCOc1cc(CNCC2CCCO2)cc(Br)c1OCC(N)=O (centres undefined),0%,45%,53%,-69*,0%
O=C(CN(C(=O)c1csnn1)c1ccc2c(c1)OCCO2)NCc1ccccc1,-3%,5%,25%,26,-1%
CC(C)(c1ccccc1)c1ccc(OCCCN2CCNCC2)cc1,?,?,?,-88*,nt
CC(=O)c1c(C)[nH]c(C(=O)Nc2ccc(Cl)c(S(=O)(=O)N3CCOCC3)c2)c1C,3%,4.1µM*,4.1µM*,94,-11%
CC1CCCN(CCCNC(=O)c2ccc3c(c2)N(Cc2cccc(Cl)c2)C(=O)c2ccccc2S3=O)C1 (centres undefined),nt,nt,nt,-81*,nt
C/C(=N\NC(=S)Nc1cccc(C)c1)c1ccco1,1%,16%,?,42,?
O=C(Nc1ccc2c(c1)OCO2)c1csc([C@H]2C[C@H](O)[C@@H](CO)O2)n1,nt,nt,nt,-97*,nt
CCn1c(-c2cc(-c3cc(OC)ccc3OC)nc3ccccc23)n[nH]c1=S,3%,0.37µM*,nt,16,-6%
CCN(CC)CC(C)CNC(=O)c1cc(-c2ccc(Br)s2)nc2ccccc12 (centres undefined),nt,nt,nt,?,0%

# Assay outcomes: PubChem, National Center for Advancing Translational Sciences (NCATS)
